Test results as given in the supplement of paper PMC6555819.

Legend:
Assay in all cases: PBM binding z-score (relative to random genomic background probes); higher = stronger binding; sequences stand for … in GC…GCGATTGACAGCGTAGAATGAAGG
[1] = tested on: FXR:RXRa (NR concentration 270 nM, RXRa partner concentration 90 nM)
In short: (§1)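 Ligand-free nuclear receptor dimers were applied to custom Agilent 4×180K protein-binding microarrays whose double-stranded probes carried direct-repeat seeds, single-nucleotide variants, half-site ablations and random human genomic background sequences in 34-nt variable regions. Incubation lasted 1 h. Binding z-scores were computed against the random background probes from regression-normalized fluorescence.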

[2] = tested on: LXRa:RXRa (NR concentration 270 nM, RXRa partner concentration 90 nM)
In short: as §1

[3] = tested on: LXRa homodimer (NR concentration 270 nM)
In short: as §1

[4] = tested on: LXRb:RXRa (NR concentration 270 nM, RXRa partner concentration 90 nM)
In short: as §1

[5] = tested on: LXRb homodimer (NR concentration 270 nM)
In short: as §1

[6] = tested on: PPARa:RXRa (NR concentration 270 nM, RXRa partner concentration 90 nM)
In short: as §1

[7] = tested on: PPARg:RXRa (NR concentration 180 nM, RXRa partner concentration 90 nM)
In short: as §1

[8] = tested on: PPARg:RXRa 270nM:90nM, anti-RXR (NR concentration 270 nM, RXRa partner concentration 90 nM)
In short: as §1

[9] = tested on: PPARg:RXRa 30nM:10nM, anti-RXR (NR concentration 30 nM, RXRa partner concentration 10 nM)
In short: as §1

[10] = tested on: PPARg:RXRa 90nM:30nM, anti-RXR (NR concentration 90 nM, RXRa partner concentration 30 nM)
In short: as §1

[11] = tested on: PPARg:RXRa DBDmut IVT, anti-RXR (DBD mutation: RXRa K156A/R161A, NR concentration 270 nM, RXRa partner concentration 90 nM)
In short: as §1

[12] = tested on: PPARg:RXRa IVT, anti-PPARg (NR concentration 270 nM, RXRa partner concentration 90 nM)
In short: as §1

[13] = tested on: PPARg DBDmut:RXRa IVT, anti-PPARg (DBD mutation: PPARg1 K132A/R137A, NR concentration 270 nM, RXRa partner concentration 90 nM)
In short: as §1

[14] = tested on: PPARg DBDmut IVT, anti-PPARg (DBD mutation: PPARg1 K132A/R137A, NR concentration 270 nM)
In short: as §1

[15] = tested on: PPARg homodimer (NR concentration 180 nM)
In short: as §1

[16] = tested on: PXR:RXRa (NR concentration 270 nM, RXRa partner concentration 90 nM)
In short: as §1

[17] = tested on: PXR homodimer (NR concentration 270 nM)
In short: as §1

[18] = tested on: RARa:RXR (NR concentration 270 nM, RXRa partner concentration 90 nM)
In short: as §1

[19] = tested on: RARa homodimer (NR concentration 270 nM)
In short: as §1

[20] = tested on: RARb:RXRa (NR concentration 270 nM, RXRa partner concentration 90 nM)
In short: as §1

| Sequence | PBM binding z-score [1] | PBM binding z-score [2] | PBM binding z-score [3] | PBM binding z-score [4] | PBM binding z-score [5] | PBM binding z-score [6] | PBM binding z-score [7] | PBM binding z-score [8] | PBM binding z-score [9] | PBM binding z-score [10] | PBM binding z-score [11] | PBM binding z-score [12] | PBM binding z-score [13] | PBM binding z-score [14] | PBM binding z-score [15] | PBM binding z-score [16] | PBM binding z-score [17] | PBM binding z-score [18] | PBM binding z-score [19] | PBM binding z-score [20] |
| --- | --- | --- | --- | --- | --- | --- | --- | --- | --- | --- | --- | --- | --- | --- | --- | --- | --- | --- | --- | --- |
| CCTACTGGGCCAGTCAGAGGTCATTGATCATATG | 2.43 | 3.71 | 5.39 | 3.58 | -0.105 | 3.66 | 2.18 | 3.32 | 0.876 | 2.2 | 3.73 | 3.52 | -0.533 | -0.399 | 2.3 | 4.85 | 1.42 | 4.37 | 0.375 | 2.92 |
| TCTCAGAGGACACGAAGGTCAGAGCTTTCCAGAG | 1.39 | 1.27 | 0.407 | 0.974 | -0.749 | 2.07 | 0.696 | 2.01 | 3.02 | 2.45 | 1.91 | 1.5 | -0.856 | -1.02 | 1.11 | 2.05 | 0.954 | 2.02 | -0.195 | 3.78 |
| ATAGACAGGTGATGAAGGTAACTCAGGCTATCAT | -0.202 | -0.185 | -0.277 | -0.324 | 0.162 | -0.103 | 0.6 | 0.152 | 0.156 | -0.14 | -0.221 | 0.67 | 1.3 | 0.102 | 0.341 | -0.261 | 0.251 | -0.0358 | 0.641 | 0.316 |
| TCTAGTTGGCCACGGAGGTCACACACGACGGGTA | 2.71 | 2.79 | 1.39 | 3.2 | 0.0016 | 3.68 | 2.32 | 2.96 | 2.82 | 2.84 | 1.59 | 2.78 | 1.61 | 0.255 | 2.19 | 4.03 | 0.788 | 3.94 | 0.587 | 3.35 |
| ATCTCTAGGTAAAGATAGCTCAGTGAATGCAAAT | -0.126 | -0.286 | -0.237 | -0.258 | 0.316 | -0.203 | 0.422 | 0.32 | 0.153 | 0.317 | 1.84 | 1.53 | 1.58 | 0.349 | 0.00125 | -0.537 | -0.0577 | -0.292 | 0.787 | -0.195 |
| AGAACGAGGGCACGCTGAGTTGATAACAGAGTAG | 0.997 | 0.505 | -0.474 | 0.399 | -0.662 | 2.29 | 2.11 | 1.82 | 0.679 | 1.14 | 4.19 | 3.68 | 0.246 | 0.187 | 0.159 | 1.33 | 0.018 | 0.895 | -0.194 | 2.4 |
| GTACCAAGGTGAATAGGTCGTAGATGAGTAGGCG | 0.946 | 0.897 | -0.305 | 0.416 | -0.297 | 2.39 | 1.82 | 2.02 | 0.602 | 1.25 | 1.69 | 2.84 | -0.433 | -0.143 | 0.982 | 0.659 | -0.144 | 1.8 | 0.467 | 2.17 |
| CCTGCTAGGTCAATGGTCAGTTAAAGCAGCTCGC | 3.02 | 2.09 | 0.0181 | 1.53 | -0.0412 | 3.22 | 4.36 | 4.88 | 2.78 | 4.69 | 4.28 | 3.9 | -0.811 | -0.609 | 1.46 | 0.845 | -0.135 | 1.69 | -0.34 | 3.95 |
